# A selection: hits, their analogues and other compounds. The true share with any hit is near 0.96%.
# TRPV1 ag = agonists of human vanilloid receptor 1 (TRPV1). TRPV1-expressing cells, Fluo-8 calcium influx, agonist mode. activation, % at 8.33 µM. Q8NER1. 320,000 compounds, 0.19% hits; in the data active = activation above about 80%; inconclusive = between about 30% and that limit; also: 0% is about no effect
#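 TRPV1-expressing cells were cultured overnight at 35.5C and loaded with Fluo-8 calcium dye for 40 to 90 min at room temperature. After a 10 s baseline, compound was added and calcium influx was read kinetically for 3 min (ex 480/em 520 nm).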
# TRHR enhancer = TRH receptor (human) allosteric enhancement; P34981; TRHR cells, fluo-8 calcium fluorescence, EC20 TRH enhancement; enhancement, % at 2 µM; 360,000 compounds, 0.66% hits; AID 493056; in the data active = enhancement above about 30%; also: 0% is about no effect
#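 Enhancer read-out: after compound pinning and an initial kinetic agonist-mode read, an EC20 of TRH (10 nM final) was injected and fluo-8 calcium signal (Ex 480/Em 530) followed at 1 s/cycle for 100 cycles in TRHR-expressing cells.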
# TRHR agonist = agonists of human TRH receptor; TRHR cells, calcium flux fluo-8, FDSS agonist mode; activation, % at 2 µM; 360,000 compounds, 0.18% hits; AID 493084; in the data active = activation above about 30%; also: 0% is about no effect
#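 Steps: seed TRHR cells overnight; add fluo-8 no-wash Ca dye, RT 30 min–1.5 h; record 10 s baseline; pin-transfer compounds; monitor fluorescence 1 cycle/s for the agonist window. Calcium increases flag candidate agonists.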
# TRPV1 PAM = human TRPV1 potentiation | potentiation, % at 8.33 µM | TRPV1-expressing cells, Fluo-8 calcium influx, capsaicin EC20 potentiation | Q8NER1 | 320,000 compounds, 0.02% hits | AID 540277; in the data active = potentiation above about 80%; inconclusive = between about 30% and that limit; also: 0% is about no effect
#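 TRPV1-expressing cells were cultured overnight at 35.5C and loaded with Fluo-8 calcium dye for 40 to 90 min at room temperature. After a 10 s baseline, compound was added and calcium influx was read kinetically for 3 min (ex 480/em 520 nm).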
# TRPML1 inh = human mucolipin-1 channel inhibition. TRPML1-inducible cells, Ca2+ dye fluorescence, FDSS; stronger effect = lower value; inhibition of EC80 agonist-evoked calcium signal. activity change, negative = inhibition, % (no concentration beside the values). 390,000 compounds, 0.02% hits. Q9GZU1; in the data active = activity change below about -50%; inconclusive = between about -30% and that limit;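 also: stimulus is agonist 54-4 at its EC80 concentration; % is scaled to controls: 0 for no effect and ±100 for the full control effect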
# Target sequence (Q9GZU1 whole entry, looked up): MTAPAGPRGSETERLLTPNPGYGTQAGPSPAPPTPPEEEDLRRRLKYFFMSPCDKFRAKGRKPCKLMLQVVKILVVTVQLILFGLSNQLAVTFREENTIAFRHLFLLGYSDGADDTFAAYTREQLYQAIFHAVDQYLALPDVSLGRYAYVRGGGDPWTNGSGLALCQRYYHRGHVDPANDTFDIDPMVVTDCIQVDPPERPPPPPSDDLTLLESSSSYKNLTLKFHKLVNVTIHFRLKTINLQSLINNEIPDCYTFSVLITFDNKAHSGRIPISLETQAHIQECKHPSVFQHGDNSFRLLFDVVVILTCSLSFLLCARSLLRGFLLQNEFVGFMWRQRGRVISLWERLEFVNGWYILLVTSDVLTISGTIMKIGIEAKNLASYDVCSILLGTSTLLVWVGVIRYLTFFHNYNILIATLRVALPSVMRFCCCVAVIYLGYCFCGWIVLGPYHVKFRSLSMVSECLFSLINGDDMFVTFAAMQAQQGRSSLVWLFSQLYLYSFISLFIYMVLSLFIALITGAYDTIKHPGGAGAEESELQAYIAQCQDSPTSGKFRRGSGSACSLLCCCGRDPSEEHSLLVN
#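 TRPML1-DL cells, Tet-induced overnight (~16 h, 37 °C) at 1,500 cells/well, were loaded with Ca8 no-wash dye plus quencher for 45-90 min at room temperature. Compounds were pinned during FDSS kinetic reading; agonist 54-4 at EC80 (4 uM final) then added.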
# TRPML1 agonist = agonists of human TRPML1 channel; Q9GZU1; activation, % (concentration not given with the values); 410,000 compounds, 0.12% hits; TRPML1-expressing cells, Ca2+ dye fluorescence, FDSS; in the data active = activation above about 50%; inconclusive = mostly about 30% to 49%; also: 0% is about no effect
#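 Cells: TRPML1-DL, 1X Tet inducer, ~16 h at 37 degrees C/5% CO2. Dye: ABD Ca8 no-wash + quencher, 45-90 min RT. Read: 10 s baseline, compound add, 110 s agonist phase; 54-4 EC80 (4uM final), 110 s antagonist phase.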
# Starred values were filed as active, the others as inactive; ? = inconclusive; · = no result shown.
SMILES,TRPV1 ag,TRHR enhancer,TRHR agonist,TRPV1 PAM,TRPML1 inh,TRPML1 agonist
O=c1c(O)c(-c2ccc(O)c(O)c2)oc2cc(O)cc(O)c12,-2,63*,6,9,6,1
CC(C)(C)NC(=O)COC(=O)CNC(=O)C1CCCCC1,·,·,·,·,·,0
CC(=O)Nc1ccc(/C=N/N2C(=O)NC(C)(c3ccc(OC(F)F)cc3)C2=O)cc1 (stereo not given),21,-8,8,-3,-3,50*
CCC(=O)N1CCN(c2nc(-c3ccccc3)c3c(c2C#N)CCCC3)CC1,102*,-4,1,-1,-7,0
Cc1ccccc1Nc1c(-c2ccc(Cl)s2)nc2ccccn12,·,·,·,·,·,-1
CC(C)(C)CN1CCNC(=O)C1CC(=O)NCCc1ccccc1F (stereo not given),11,31*,1,-8,-5,0
COc1cc(C)nc(N(Cc2ccccc2)S(=O)(=O)c2ccccc2)n1,1,-3,0,-2,43,2
CN(CC(=O)Nc1ccc(F)cc1)C(=O)CSc1ccc2c(c1)OCCO2,1,3,0,3,-5,0
COc1ccc(C)cc1N(C(=O)c1snc(C(N)=O)c1N)C(C(=O)NC1CCCC1)c1ccc(F)cc1 (stereo not given),99*,-7,0,10,3,2
CCOC(=O)[C@H]1[C@H]2COc3ccc(Cl)cc3[C@@H]2N2C(=O)c3ccc(F)cc3NC(=O)[C@@]12C,83*,20,0,30,-9,3
O=C(O)c1ccccc1C(=O)Nc1cccc([N+](=O)[O-])c1,2,1,1,5,24,0
Cc1ccc2c(C(=O)CNc3nc(C)c(C)s3)c(C)[nH]c2c1,·,·,·,·,·,-1
Clc1cccc[n+]1CCc1ccccc1,·,·,·,·,·,-1
O=[N+]([O-])c1ccc(Cl)cc1Sc1nc2ccccc2o1,6,-1,0,-6,24,3
CCC(=O)NC(c1ccc(C)s1)c1cc(Cl)c2cccnc2c1O (stereo not given),·,4,1,·,·,·
CCCCCNC(=O)c1c[nH]c2ccc(S(=O)(=O)N3CCC(C)CC3)cc2c1=O,·,1,0,·,-50*,1
COc1ccccc1Nc1nc(N)nc(-c2oc3ccccc3c2C)n1,2,-1,0,?,-1,0
Nc1nc(NCCc2ccccc2)c2[nH]cnc2n1,·,·,·,·,·,-1
NC(=O)COc1ccccc1C(=O)Nc1ccccc1,·,·,·,·,·,-1
Cc1nc2ccccn2c1C(=O)NNS(=O)(=O)c1ccc(Cl)cc1,12,33*,-1,?,-3,-1
Cn1nnnc1Sc1ncnc2scc(-c3ccc4ccccc4c3)c12,·,0,2,·,·,·
CCOC(=O)[C@H]1[C@H]2COc3ccc(OC)cc3[C@@H]2N2C(=O)c3cc(F)c(F)cc3NC(=O)[C@@]12C,92*,4,0,?,1,0
C=CCn1c(SCCC)nc2ccccc2c1=O,·,·,·,·,·,-1
CCOC(=O)Nc1ccc2c(C)cc(=O)oc2c1,1,6,1,11,15,2
CC(C)(C)OC(=O)N1CCC(c2c(C(=O)N3CCC(c4ccccc4)C3)cnn2-c2cccc(Cl)c2)CC1 (stereo not given),·,-12,24,·,-10,57*
SMILES,TRPV1 ag,TRHR enhancer,TRHR agonist,TRPV1 PAM,TRPML1 inh,TRPML1 agonist
CCOc1ccc(NC(=O)c2ccc(S(=O)(=O)N(C)C)cc2)cc1,?,1,0,-4,-4,-1
O=C(CN1C(=O)COc2ccc(S(=O)(=O)N3CCOCC3)cc21)N1CCN(c2ccccc2F)CC1,·,33*,0,·,-15,2
Cc1ccc(Cl)cc1N1CCN(CCCNC(=O)Cn2ncc3c([nH]c4ccccc43)c2=O)CC1,·,54*,0,·,-13,4
C[S+](C)CC(=O)c1ccc2ccccc2c1,·,·,·,·,·,0
COc1cc2nc(NC3CCN(C)CC3)nc(N3CCCN(C)CC3)c2cc1OC,·,·,·,·,·,0
CC(C)(C)c1ccc(OCc2ccc(C(=O)Nc3cccnc3)o2)cc1,?,38*,-1,-1,5,1
CCN(CC)c1ccc(NC(=O)COc2ccccc2C#N)cc1S(=O)(=O)Nc1ccc(OC)cc1,6,-1,1,4,-11,1
COc1ccc(S(=O)(=O)N2CCC(C(=O)Nc3ccc(Oc4ccccc4)cc3)CC2)cc1OC,·,32*,0,·,24,-1
CC(C)(C)/C=N/NC(=O)CNC(=O)c1ccc2c(c1)OCCO2,-5,1,0,11,13,1
CC(C)(C)OC(=O)NS(=O)(=O)NOCc1ccccc1,·,·,·,·,·,-1
COc1cc(/C=C(\C#N)c2nn(CCO)c(N)c2C#N)cc(OC)c1OC,-2,33*,0,3,5,1
CCN(CC)c1ccc(NC(=O)c2ccc3c(c2)OCO3)c(C)c1,82*,-3,0,-20,21,0
CC(C)Cn1c(-c2ccco2)n[nH]c1=S,-9,35*,0,10,5,0
Cc1ccc(N2C(=O)c3cccc4c(N)ccc(c34)C2=O)c2cccnc12,94*,26,158*,-8,0,90*
CNc1cc(C(=O)O)nc2ccccc12,·,·,·,·,·,10
Cc1cc2c(s1)c1cnn(Cc3ccc(C(F)(F)F)cc3F)c(=O)c1n2C,·,2,1,·,·,·
O=C(CCN1C(=O)C2CCCCC2C1=O)N1CCN(S(=O)(=O)c2cccc(F)c2)CC1 (stereo not given),-1,30,0,2,-11,0
COc1cc(/C=C2\SC(=S)N(NC(=O)c3ccc(O)cc3)C2=O)ccc1O,?,-1,48*,-19,25,?
COc1cccc(N2CCN(c3ncnc4c3c(-c3ccccc3)cn4-c3cccc(C(F)(F)F)c3)CC2)c1,·,3,0,·,-18,53*
C=C1C=C(C(F)F)n2ncc(C(=O)NCc3ccccc3OC)c2N1,·,·,·,·,·,-1
CCOc1cc(C(=O)OCC(=O)c2cc(C)n(CC3CCCO3)c2C)ccc1OCC(=O)N1CCOCC1 (stereo not given),2,38*,2,10,5,1
N#C/C(=C/c1ccc(N2CCOCC2)o1)C(=O)Nc1ccccc1,?,10,90*,-14,-17,83*
C=C[C@@H]1c2cc(C)ccc2N(S(=O)(=O)c2ccc(C)cc2)[C@H](c2ccc(C(=O)OC)cc2)C1(C#N)C#N,·,·,·,·,·,-1
O=C1c2cccc3c(O)ccc(c23)C(=O)N1Cc1ccccc1,?,40*,154*,-7,0,97*
O=C(OCc1ccccc1)C1CCCN1C(=O)c1cccs1 (stereo not given),-1,39*,-1,7,10,1

# Bioassay records (PubChem)
